Source: PubChem BioAssay AID1578 (Sanford-Burnham Center for Chemical Genomics, 2009)
Screen size: about 290,000 compounds; about 3,000 (1%) were called active. The sample holds actives, similar compounds and a random draw of the others, so the mix is not that of the screen. A number with no mark means an inactive call. Rule as the data show it: active = inhibition mostly above about 36% (no sharp cut-off); inactive = mostly below about 34%.

Assay: inhibition of NOD1-driven NF-kB reporter – cell-based, luminescence, uHTS, primary screen (AID 1578);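 also: HEK-293T reporter cells stimulated with the NOD1 agonist gamma-tri-DAP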
Conditions: NOD1-driven NF-kB luciferase reporter cells, at 4 µM, active compounds read high

| Compound | inhibition |
| --- | --- |
| COc1ccc(C(=O)Nc2ccc3c(c2)CCCN3C(=O)c2cccs2)c(OC)c1 | 21.1% |
| c1coc(-c2nc(-c3ccncc3)no2)c1 | -24.6% |
| COC(=O)Cc1ccc(NC(=O)c2ccc(NC(=O)c3ccco3)cc2)cc1 | -16% |
| COc1cc(NC(=O)CSc2nccc(=O)[nH]2)c(C)cc1[N+](=O)[O-] | -24.5% |
| COc1ccc(-c2cc3nc(C)cc(-c4ccc(OC)cc4)n3n2)cc1 | 66.8% (active) |
| COc1ccc(S(=O)(=O)NC(Cc2ccccc2)C(=O)O)cc1 (configuration not stated) | -1.3% |
| CN(C)S(=O)(=O)c1ccc(Cl)c(NC(=O)COC(=O)CN2C(=O)C3CCCCC3C2=O)c1 (configuration not stated) | -45.6% |
| O=c1nc(SCc2ccccc2Cl)nc(-c2ccc(Cl)cc2)[nH]1 | 57.8% (active) |
| COC(=O)N/N=C/c1cc(Cl)cc(Cl)c1OCc1ccccc1F | -1.4% |
| Cc1[nH]c(=O)[nH]c(=O)c1S(=O)(=O)Nc1ccc(Oc2ccccc2)cc1 | -23.1% |
| CC(C)NC(=O)C(=O)NCCN1CCN(C(=O)c2ccc(C(C)(C)C)cc2)CC1 | -31.9% |
| Cc1cc(C)c(OCCCCn2cnc3ccccc3c2=O)c(C)c1 | 12.5% |
| Cc1ccc(-n2c(-c3ccccc3)c[n+]3c2CCC3)cc1 | 9.5% |
| COc1ccccc1C(=O)Nc1ccccc1C(=O)N1C(C)CCCC1C (configuration not stated) | -5% |
| Cc1ccc(/C(O)=C2\C(=O)C(=O)N(C)C2c2ccc(Br)cc2)cc1 (configuration not stated) | -22% |
| Cc1nc2sc(C(c3ccc(F)cc3)N3CCOCC3)c(O)n2n1 (configuration not stated) | 0.4% |
| CCOC(=O)c1c(N)sc(C(=O)Nc2ccccc2)c1C | -18.7% |
| COc1cc(-c2c(-c3cc(OC)c(OC)c(OC)c3)noc2C)ccc1F | -21.2% |
| CCc1ccc(C(C(=O)NC2CCCC2)N(C(=O)/C=C/C(=O)Nc2cc(C)on2)c2ccccc2C)cc1 (configuration not stated) | 76.7% (active) |
| COc1ccc(S(=O)(=O)NC(N)=NCCc2ccc(OC)c(OC)c2)cc1C | -11.6% |
| CCOc1ccc(CN2CCC(Cc3ccccc3)CC2)cc1 | -22.4% |
| COc1ccc(C(=O)/C=C/c2ccc(OC)c(O)c2)c(F)c1 | 36.2% |
| CCC(=O)N1c2ccc(S(=O)(=O)N3CCN(C)CC3)cc2CC1C (configuration not stated) | -8.9% |
| O=C(/C=C/c1ccccc1)Nc1cc(NC(=O)/C=C/c2ccccc2)cc(C(=O)O)c1 | -29.4% |
| CCN(CC)c1nc2c(c(=O)[nH]c(=O)n2C)n1CCCc1ccccc1 | -13.8% |

| Compound | inhibition |
| --- | --- |
| CCOC(=O)c1sc2ccccc2c1OC(=O)c1ccccc1 | 38.2% |
| COc1ccc(CNC(=O)C(c2ccco2)N(Cc2cccs2)C(=O)Cc2cccs2)cc1 (configuration not stated) | 2% |
| CC1=C(C(=O)N(C)C)C(c2cccc(Cl)c2)NC(=O)N1 (configuration not stated) | -23.2% |
| Cc1ccc(NC(=O)COc2ncnc3cc([N+](=O)[O-])ccc23)cc1S(=O)(=O)N1CCOCC1 | -14.7% |
| O=C(N/N=C/c1ccc(-c2cccc(C(F)(F)F)c2)o1)c1ccccc1O | 86.8% (active) |
| Cc1c(C(=O)Nc2ccc3c(c2)OCO3)sc2nc(-c3ccccc3)cn12 | -35.7% |
| CCOc1cc(CNc2ccccc2)cc(Br)c1OCC(=O)NC(C)(C)C | 4.8% |
| CCOc1ccccc1NC(=O)c1ccc(CN2CCc3ccccc3C2)cc1 | 25.2% |
| Cc1cc(C)cc(OCC(=O)Nc2ccc(CN3CCCCC3)cc2)c1 | -37.6% |
| CCOc1cc(C(C(=O)NCC2CCCO2)N(C(=O)Cn2nnc3ccccc32)c2ccccc2C(C)=O)ccc1O (configuration not stated) | -47.9% |
| COc1ccc(CNC(=O)CSc2nnc(NC(=O)c3ccccc3F)s2)cc1 | -52.7% |
| c1ccc(SCc2cn(C[C@H]3CC[C@@H]([C@@H]4CC[C@H](Cn5cc(CSc6ccccc6)nn5)O4)O3)nn2)cc1 | 22.8% |
| O=C(NCc1ccccc1)c1cc[n+](CC(=O)c2cccs2)cc1 | 3.5% |
| CCOC(=O)c1ccc(Cl)c(NC(=O)c2ccc(-c3ccccc3)cc2)c1 | 104% (active) |
| CCCCN(C)Cc1c(C)[nH]c2c(Cl)cccc2c1=O | -15% |
| O=C(Nc1ccccc1C(=O)Nc1cccnc1)c1ccccc1 | -11.8% |
| COc1ccc(-n2c(-c3ccc(Br)cc3)c[n+]3c2CCc2ccccc2-3)cc1 | 13.3% |
| COc1cccc(CNC(=O)C(C)n2nc(C)n3c(cc4occc43)c2=O)c1 (configuration not stated) | -11.7% |
| COc1cc(C2C(C#N)=C(N)N(c3cccnc3)C3=C2C(=O)CC(C)(C)C3)ccc1O (configuration not stated) | 9.6% |
| COc1ccc2nc(Nc3nc(CSc4nc5ccccc5[nH]4)cc(=O)[nH]3)nc(C)c2c1 | -25.6% |
| O=C(/C=C/c1ccc(F)cc1)NC(=S)NC1CCCCC1 | 36.3% (active) |
| Cc1ccc(C(=O)NCCn2cc(SCC(=O)Nc3cc(C)on3)c3ccccc32)cc1 | -10.3% |
| O=C(CCNS(=O)(=O)c1ccccc1)N1CCOCC1 | -19.5% |
| O=C(COC(=O)c1cc([N+](=O)[O-])ccc1Cl)NC1CCCC1 | 1.2% |
| CCCC(=O)Nc1ccccc1NC(=O)c1ccc(OCC)cc1 | 2.3% |

| Compound | inhibition |
| --- | --- |
| O=[N+]([O-])c1ccccc1S(=O)(=O)c1ccccc1 | -2.8% |
| O=S(=O)(Nc1cc(Sc2cccc3cccnc23)c(O)c2ccccc12)c1ccccc1 | 109% (active) |
| COc1ccc(/C=N/NC(=O)CCC(=O)Nc2ccccc2)cc1OC | -8.6% |
| Cc1nc2cc(NC(=O)Nc3cccc4ccccc34)ccc2n1C | -27.6% |
| CN(C)C=NC(=O)c1cc(C(=O)c2ccc(Cl)cc2)c[nH]1 | 38.4% |
| COc1ccc(S(=O)(=O)N(C)c2ccc(C(=O)Nc3c(C)n(C)n(-c4ccccc4)c3=O)cc2)cc1 | -31.9% |
| COc1ccc(NC(=O)NCc2ccco2)cc1OC | -24.4% |
| Cc1cccc2cc3c(N)c(C(=O)N4CCOCC4)sc3nc12 | -5% |
| CCc1oc2ccccc2c1C(=O)c1cc(Br)c(O)c(Br)c1 | 87.3% (active) |
| N#C/C(=C/c1ccc(Sc2nc3ccccc3[nH]2)o1)c1cccc(F)c1 | 76.3% (active) |
| O=C(N/N=C/c1cccnc1)c1ccc(CN2c3cccc4cccc(c34)S2(=O)=O)cc1 | -27.8% |
| Cc1ccc(C(C)NC(=S)NCc2ccc(F)cc2)c(C)c1 (configuration not stated) | 29.2% |
| O=C(NC(=S)NCCc1ccccc1)c1ccco1 | -69.5% |
| Cc1ccc(CNC(=O)Cn2cncn2)cc1 | 8.6% |
| CC(C)NC(=O)CCCc1c[nH]c2ccccc12 | -33% |
| O=C(CCc1nc2ccccc2c(=O)[nH]1)Nc1ccc(F)cc1 | -23.2% |
| Oc1c(Br)cc(Br)cc1C=NCc1ccccc1 | -5.4% |
| Cc1ccccc1N(C(=O)c1ccccn1)C(C(=O)NCc1ccccc1)c1ccncc1 (configuration not stated) | -21.2% |
| Cc1cc(C)c2nc(NNC(=O)c3cc(-c4cccs4)nc4ccccc34)sc2c1 | -29.4% |
| Cc1ccc(NC(=O)Nc2cnc3ccccc3c2)cc1 | -44.8% |
| Cn1c(N2CCCC2)nc2c1c(=O)n(Cc1ccc(Cl)cc1)c(=O)n2C | -9.4% |
| COc1ccc(CCNC(=O)CCS(=O)(=O)c2ccc3c(c2)oc(=O)n3C)cc1OC | -25.6% |
| COc1ccc(Cn2c(/C=C/c3ccccc3)nc3ccccc32)cc1 | -65.7% |
| O=C(NCc1ccco1)C(Cc1ccccc1)N1C(=O)C2C3C=CC(C3)C2C1=O (configuration not stated) | 1.7% |
| CCn1c(=O)c(C(=O)Nc2ccccc2S(N)(=O)=O)c(O)c2ccccc21 | -15.7% |

| Compound | inhibition |
| --- | --- |
| O=C(c1ccccc1)N1CCN2C(=O)c3ccccc3C12c1ccc(Cl)cc1 (configuration not stated) | -44.9% |
| NC(=O)C1=C[C@@H](c2csc3ccccc23)C[C@@H](OCCCCO)O1 | -3.6% |
| Cc1ccccc1Cn1c(C)nc2ccc([N+](=O)[O-])cc2c1=O | -19.5% |
| c1csc(-c2ccc(N3CCOCC3)nn2)c1 | -11.8% |
| COc1ccc(/C(O)=C/c2nc3ccccc3n(-c3ccccc3)c2=O)cc1 | -72.6% |
| Clc1ccc(-n2nnc(-c3cccnc3)n2)cc1Cl | -12.2% |
| O=[N+]([O-])c1ccc(Sc2n[nH]c(-c3ccncc3)n2)nc1 | -10.2% |
| O=C(NC1CCCCC1)c1ccc(S(=O)(=O)c2ccccc2Cl)c([N+](=O)[O-])c1 | 91.4% (active) |
| Cc1noc(C)c1C(=O)OCC(=O)c1c[nH]c2ccccc12 | -6.2% |
| Nc1nc(-c2ccccc2)c(N=Nc2cccc3ccccc23)s1 | -6.2% |
| CCCCN(Cc1ccccc1)S(=O)(=O)c1c(N)n(C)c(=O)n(C)c1=O | -10.5% |
| Cc1cc(C)n(-c2ccc(C(=O)Nc3sccc3C(N)=O)cc2)n1 | -77.9% |
| Cc1cc(NCc2ccccc2)nc(-c2ccccc2O)n1 | -41.6% |
| CC(=O)N(C(C)=O)c1ncnc2c1c(-c1ccc(Cl)cc1)nn2C(C)(C)C | 71.2% (active) |
| Cc1cc(C(F)(F)F)c(C#N)c(SCC(=O)Nc2nc3cc(Br)ccc3s2)n1 | 67.4% (active) |
| O=c1c[n+]([O-])c2ccccc2n1OCc1ccccn1 | 0.2% |
| CCCCN(C(=O)CCC(=O)Nc1cc(C)on1)C(C(=O)NC1CCCC1)c1ccccc1OCC (configuration not stated) | -32.8% |
| O=c1nc(SCc2ccc(Cl)cc2)nc(-c2ccccc2)[nH]1 | -3.2% |
| NC(=O)CSc1nc(-c2ccccc2)nc2ccccc12 | -12.4% |
| COc1ccc(-c2cc(C3CCN(c4cc(Cl)nc(N)n4)CC3)[nH]n2)cc1 | 25.9% |
| Cc1cccc(Cc2nnc(CCC(=O)N(C)Cc3ccncc3C)o2)c1 | -15.4% |
| CCc1nc(SCc2ccccc2C#N)n[nH]1 | -30.4% |
